Rows were chosen to be rich in hits. Some 7.9% of all compounds tested hit in one or more screens of this group.
HCV inh – HCV inhibition; Huh7.5.1 HCVcc-Cre infection, luciferase reporter, 44 h; Potency, µM (doses to about 41.8 µM), for inactives: top-dose activity change, negative = inhibition, hits mostly inhibitors; 3.4% of 340,000 active; AID 651820; active = well fitted inhibition curve with a large enough effect; inconclusive = small, poorly fitted or top-dose-only effect, or another doubt; inactive = no such curve, though single readings can be large or run the other way; also: potency is read from the fitted curve at half-maximal effect
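Seed cells (1,000/well) for 4 h; treat with compound and infect with HCVcc-Cre, moi about 0.5. Incubate 44 h, then detect luciferase activity.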
LASV entry inh – Lassa virus entry inhibition. 1.2% of 300,000 active. Lassa virus pseudotype entry inhibition, cell reporter. Potency, µM (series often up to 37.9 µM), without a hit: at the top dose activity change, negative = inhibition, most hits filed as inhibitors; calls by dose curve; tested in HEK293 cells; also: potency is read from the fitted curve at half-maximal effect; nearly all actives have a fitted effect of over 50% in size
MARV entry inh – Marburg virus entry inhibition; 1.8% of 300,000 active; AID 540276; Marburg virus pseudotyped entry inhibition, cell reporter; Potency, µM (highest dose often 37.8 µM), without a hit: at the highest dose activity change, negative = inhibition, actives largely listed as inhibitors; calls by dose curve; tested in HEK293 cells; also: potency is read from the fitted curve at half-maximal effect
FMDV inh – antivirals against foot and mouth disease virus; FMDV antiviral cell-based qHTS; 1.2% of 410,000 active; Potency, µM (highest dose often 57.9 µM), without a hit: at the top dose activity change, negative = inhibition, usual class: inhibitors; AID 1159524; calls by dose curve; tested in HEK293T cells; also: read-out not given here; potency is read from the fitted curve at half-maximal effect; nearly all actives have a fitted effect of over 45% in size
HCMV antiviral – inhibitors of human cytomegalovirus | AID 1259415 | HFF cells, HCMV-luciferase reporter, 72 h; active compounds read low | activity change, negative = inhibition, % at 57.5 µM | 4.5% of 410,000 active; in the data active = activity change below about -60%; inconclusive = no clear call, values can overlap the other calls; inactive = above about -39%
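Luciferase read-out from HCMV-luciferase-infected HFFs (MOI 1 PFU/cell) 72 h post infection at 37C; compounds added after 16 h cell attachment; activity normalized between buffer-only basal and Salinomycin (10uM) inhibitor controls.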
* marks the source's active call; other numbers are inactive results; u = inconclusive; x = no result shown; ! = not active in a repeat; [ ] = remark or other dose. % is scaled to controls: 0 for no effect and ±100 for the full control effect.

SMILES	HCV inh	LASV entry inh	MARV entry inh	FMDV inh	HCMV antiviral
CCCS(=O)(=O)c1c(S(=O)(=O)CCC)c2c(N)cccn2c1C(=O)c1ccc(Br)cc1	u	u	u	4%	u
CC(=O)Nc1ccc2nc(SCCOc3ccccc3)sc2c1	x	-10%[46.1 µM]	-20%[46.1 µM]	10%	-78*
CCC(CC)c1nn2c(=O)cc(COc3ccc(NC(=O)c4ccccc4C)cc3)nc2s1	x	u	u	-2%	u
CN(C)c1ccc(/C=C/c2cc[n+](C)c3ccccc23)cc1	11µM*	u	7.9µM*	8.9µM*	-99*
CC(C)(C)OC(=O)NNC1CC(=O)N(c2ccccc2F)C1=O (stereo not given)	3%	12%	5%	-21%	-71*
COc1cccc(C2=NOC(C(=O)NCc3ccc(F)cc3)C2)c1 (stereo not given)	15%	-7%	15%	-9%	43
Cc1nc(C)c(CC(=O)N2CCOc3ccc(CN4CCOCC4)cc3C2)s1	x	x	x	-9%	x
O=C1CSc2ccc(S(=O)(=O)N3CCN(c4ccccc4F)CC3)cc2N1	u	x	x	u	-76*
CCOc1ccccc1N(CC(=O)Nc1c(C)n(C)n(-c2ccccc2)c1=O)S(=O)(=O)c1ccccc1	9%	x	x	11%	-78*
Cc1ccsc1C1Cc2c(C(=O)NCc3cccnc3)c(=O)cc(C)n2-c2ccccc2S1 (stereo not given)	x	x	x	-8%	x
CC(=O)Nc1ccc(NC(=O)c2csc([C@H]3C[C@H](O)[C@@H](CO)O3)n2)cc1	x	x	x	-1%	-1
S=C1N(c2ccccc2)C(c2ccccc2)N2CCCN12 (stereo not given)	10%	18µM*	-1%	-11%	50
CCN(CC)CCN1CNC(=S)N(c2ccccc2OC)C1	20%	11%	1%[46.1 µM]	0%	-65*
O=C(CNC(=O)c1ccccc1)N/N=C/c1ccc([N+](=O)[O-])o1	u	-24%	-38%	0%	-80*
CCCS(=O)(=O)c1c(S(=O)(=O)CCC)c2c(N)cccn2c1C(=O)c1ccc(OC)cc1	25µM*	u	u	12%	u
Cc1ccc(Cl)cc1N(C)C(=O)c1cc2ccc3cccnc3c2[nH]1	x	u	x	7%	-9
CC(C)c1ccc(NC(=O)Nc2nc(C(N)c3ccccc3)cs2)cc1 (stereo not given)	x	x	x	-24%	-15
C[C@]12CCC3C(CC[C@H]4C[C@@H](O)CC[C@]34C)C1CC[C@@]2(O)C(F)(F)F (stereo not given in full)	3%	x	x	x	-61*
COCCn1c(=O)c(-c2ccc(Cl)cc2)nc2cncnc21	x	x	x	2%	x
CCOC(=O)c1c(NC(=O)c2cc(=O)c3ccc(C)cc3o2)sc(C)c1C	x	9%[46.1 µM]	28%[46.1 µM]	9%	16
Cc1oc(-c2ccc(Cl)cc2)nc1CN1CCC(C(=O)NCCCN2CCCC(C)C2)CC1 (stereo not given)	1.8µM*	x	x	-22%	-101*
COc1ccc(-c2cccc3c2OC(CNC(=O)c2ccc4c(c2)OCO4)C3)nn1 (stereo not given)	x	x	x	31%	x
CCOc1ccc(-c2cn3c(n2)sc2cc(C(=O)NCCc4ccc(OC)c(OC)c4)ccc23)cc1	x	x	u	-6%	x
C[n+]1ccc(-c2ccccc2)c2ccccc21	u	x	x	u	-87*
CCCc1cc(=O)oc2c3c(cc(OCC(=O)NCc4ccccn4)c12)OC(C)(C)CC3	10µM*	x	x	-26%	u
SMILES	HCV inh	LASV entry inh	MARV entry inh	FMDV inh	HCMV antiviral
COc1ccc2c(c1)cc1c(=O)n(CC(=O)NCCc3ccccc3)nc(C)n12	x	x	6%[46.1 µM]	-27%	1
O=c1c2cnn(-c3ccccc3)c2nc(-c2cccs2)n1-c1cccc(Cl)c1	u	-29%	u	u	-76*
CCOC(=O)c1ccc(NC(=O)c2ccc(NS(C)(=O)=O)cc2)cc1	11µM*	-5%	14%	x	u
Cc1cccc(N2CCN(C(=O)CCNS(=O)(=O)c3ccc4c(c3)CCN4C(=O)C3CC3)CC2C)c1 (stereo not given)	x	-25%[46.1 µM]	x	0%	u
COC(=O)[C@@H]1[C@@H](CO)[C@@H]2Cn3c(ccc(Br)c3=O)[C@H]1N2C(=O)c1ccncc1	x	x	x	x	-3
COc1ccc(NS(=O)(=O)c2cccc(C(=O)NCc3ccccc3CN3CCCC3)c2)cc1	11µM*	x	x	-4%	0
COc1ccc(O)c(CN2CCC3(CCC(CNC(=O)c4ccccc4)O3)CC2)c1 (stereo not given)	x	x	x	-8%	x
Cc1cccc(C)c1-n1nnnc1C(CCc1ccccc1)N1CCC(n2c(=O)[nH]c3ccccc32)CC1 (stereo not given)	x	x	x	10µM*	-94*
O=C(Nc1ccc(Oc2ccccc2)cc1)c1csc(COCCO)n1	x	x	x	0%	-81*
COc1ccc(CC(N)c2csc(NC(=O)c3ccccc3OC)n2)cc1 (stereo not given)	x	x	x	-11%	-81*
O=C(NC(=S)Nc1ccc(CN2CCOCC2)cc1)c1ccc(-c2ccc(Br)cc2)o1	8%	u	u	-30%	x
Cc1ccc(-n2ncc3c(N4CCN(c5ccccc5)CC4)ncnc32)c(C)c1	4.5µM*	u	-16%	3.2µM*	-82*
CC(=O)/C=C/c1ccccc1O	2%	x	x	-19%	-39
Cc1ccc(NC(=O)CSc2nc3ccc(NC(=O)c4ccco4)cc3s2)c(C)c1	x	-24%[46.1 µM]	u	-25%	-24
COc1ccc(OC)c(-c2nc3ccccc3nc2-c2ccccc2)c1	-17%	u	-29%[46.1 µM]	u	29
COC(=O)c1ccc(COc2cccn3c(N(C)C(=O)CCC4CCCC4)c(C)nc23)cc1	x	x	x	35µM*	-33
CCN(c1cccc(C)c1)S(=O)(=O)c1nnc(NC(=O)c2ccccc2Cl)s1	x	-7%[46.1 µM]	x	-15%	-29
COc1ccc(NS(=O)(=O)c2ccc(C)c(NC(=O)NC3CCCCC3)c2)cc1	u	10µM*	u	-19%	-33
O=C(CNc1cccc([N+](=O)[O-])c1)N/N=C/c1ccc(F)cc1	-5%	-6%[46.1 µM]	u	-3%	-63*
Cc1cc(C)cc(N2Cc3ccccc3C2)c1	22%	x	-5%	-3%	15
CCOC(=O)c1ccc(NS(=O)(=O)c2ccc3c(c2)n(C)c(=O)n3C)cc1	-30%	-3%[46.1 µM]	u	-9%	-67*!
Cc1cc2nc3n(c2cc1C)C(C)(C(=O)Nc1ccc2ccccc2c1)CCC3 (stereo not given)	x	x	x	x	32
Cc1ccc(NC(=O)Cc2n[nH]c(=O)c3ccccc23)cc1S(=O)(=O)N1CCCCCC1	10µM*	u	u	-14%	-69*
O=C(CN1C(=O)COc2ccc(S(=O)(=O)N3CCCC3)cc21)N1CCN(c2ccc(F)cc2)CC1	x	-4%[46.1 µM]	-2%[46.1 µM]	-7%	-4
CC(=O)[C@@]1(O)CCC2C3CC[C@H]4C[C@@H](O)CC[C@]4(C)C3CC[C@@]21C (stereo not given in full)	-21%	0%[46.1 µM]	6%[46.1 µM]	-13%	25
COc1ccc(-n2ncc3c(N4CCN(c5cccc(C)c5)C(C)C4)ncnc32)cc1 (stereo not given)	x	u	x	20µM*	-66*
Cc1ccc(/C(=C\CN2CCCC2)c2ccccn2)cc1	-11%	u	11µM*	-18%	24
COc1ccc(-c2c[n+]3c(n2-c2ccccc2)SCC3)cc1OC	3%	-15%	3%[46.1 µM]	-8%	u

Assay outcomes: PubChem, National Center for Advancing Translational Sciences (NCATS)
